# PubChem BioAssay (NCATS)
# Values joined by “and” are separate entries in the source; they are usually repeats but may differ in a detail not shown here. Equal entries are not always repeated. Records with an inconclusive call do not appear. A structure can be active in one record and inactive in another. Values without a mark were called inactive. Active and inactive are the calls of the source. Calls come from the whole dose curve; as a rule, active = well fitted inhibition curve with a large enough effect; inconclusive = small, poorly fitted or top-dose-only effect; inactive = flat fitted curve, though single readings scatter.
# Experiments:
# [1] = Drug repurposing screens with cells derived from glioblastoma tumor samples (AID 1345199); details: GBM patient neurospheres viability, ATP luminescence, 48 h; note: nearly all actives have a fitted effect of over 40% in size
# In short: (§1)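 Four patient lines of CD133+ GBM neurospheres were screened at several concentrations; hits were retested in those lines plus three slower-growing GBM lines, using 48-hour treatment and ATP-based viability.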
# [2] = tested on: astro; experiment: as above; details: viability, ATP luminescence, 48 h; series mostly up to 45.9 µM
# In short: as §1
# [3] = at 20 µM (top of the series), tumour line C
# [4] = at 21.2 µM (top of the series), tumour line B
# [5] = at 21.2 µM (top of the series), tumour line D
# [6] = at 45.9 µM (top of the series), tumour line B
# [7] = at 45.9 µM (top of the series), tumour line D
# [8] = at 46 µM (top of the series), tumour line A
# [9] = at 46.1 µM (top of the series), tumour line C
# [10] = at 108 µM (top of the series), tumour line B
# [11] = at 108 µM (top of the series), tumour line D
# % is set by controls: 0 for no effect and ±100 for the full control effect; potency is the fitted concentration of half-maximal effect.
smiles,measurement,setting,value
NCC[C@H](O)C(=O)N[C@@H]1C[C@H](N)[C@@H](O[C@H]2O[C@H](CN)[C@@H](O)[C@H](O)[C@H]2N)[C@H](O[C@@H]2O[C@H](CO)[C@@H](O)[C@H]2O)[C@H]1O,"activity, negative = cell killing",[1]; [3],-6.64%
same,"activity, negative = cell killing",[1]; [4],-8.33%
same,"activity, negative = cell killing",[1]; [5],-11.1%
same,"activity, negative = cell killing","[1]; at 21.3 µM (top of the series), tumour line A",-21.7%
same,Potency,[2],inactive
C[C@]12CC[C@H](OS(=O)(=O)O)CC1=CC[C@@H]1[C@@H]2CC[C@]2(C)C(=O)CC[C@@H]12,"activity, negative = cell killing",[1]; [6],3.89%
same,"activity, negative = cell killing",[1]; [7],-2.35%
same,"activity, negative = cell killing",[1]; [8],-29.4%
same,"activity, negative = cell killing",[1]; [9],-15.3%
same,Potency,[2],inactive
CCON=O,"activity, negative = cell killing",[1]; [6],-13.3%
same,"activity, negative = cell killing",[1]; [7],8.29%
same,"activity, negative = cell killing",[1]; [9],-23.8%
same,Potency,[1]; tumour line A,224 nM (active)
same,Potency,[2],inactive
CCC(N)Cc1c[nH]c2ccccc12 (stereo unspecified),"activity, negative = cell killing",[1]; [6],-19.3%
same,"activity, negative = cell killing",[1]; [7],-10.1%
same,"activity, negative = cell killing",[1]; [9],-22.2%
same,"activity, negative = cell killing",[1]; [10],-20.5%
same,"activity, negative = cell killing",[1]; [11],-20.7%
same,Potency,[1]; tumour line A,31600 nM (active)
same,Potency,[2],inactive
Oc1cccc[c]1[Hg][Cl],"activity, negative = cell killing",[1]; [9],-98.2%
same,Potency,[1]; tumour line A,398 nM (active)
same,Potency,[1]; tumour line B,562 nM (active)
same,Potency,[1]; tumour line D,1000 nM (active)
same,Potency,[2],2820 nM (active)
C[C@]12CC[C@H]3[C@@H](CCC4=C(Cl)C(=O)CC[C@@]43C)[C@@H]1CC[C@@H]2O,"activity, negative = cell killing",[1]; [6],-16.4%
same,"activity, negative = cell killing",[1]; [7],-29.9%
same,Potency,[1]; tumour line A,12600 nM (active)
Clc1ccc(Cl)cc1,"activity, negative = cell killing",[1]; [6],-3.79%
same,"activity, negative = cell killing",[1]; [7],-0.0641%
same,"activity, negative = cell killing",[1]; [8],-16.3%
same,"activity, negative = cell killing",[1]; [9],-0.658%
same,Potency,[2],inactive
CC(C)(O)[C@@H]1[C@H]2OC(=O)[C@@H]1[C@]1(O)C[C@H]3O[C@]34C(=O)O[C@H]2[C@]14C,"activity, negative = cell killing",[1]; [6],-2.1% and -10.8%
same,"activity, negative = cell killing",[1]; [7],11.7% and -21%
same,"activity, negative = cell killing",[1]; [8],-37.4% and -27.2%
same,"activity, negative = cell killing",[1]; [9],-9.46% and -22%
same,Potency,[2],inactive
CCCCCCCCCC(=O)O[C@H]1CC[C@H]2[C@@H]3CCC4=CC(=O)CC[C@]4(C)[C@H]3CC[C@]12C,"activity, negative = cell killing",[1]; [6],-12.8%
same,"activity, negative = cell killing",[1]; [7],-20.9%
same,"activity, negative = cell killing",[1]; [9],-14.9%
same,Potency,[1]; tumour line A,15800 nM (active)
COc1ccc2c3c1O[C@H]1[C@@H](O)C=C[C@H]4[C@@H](C2)NCC[C@@]341,"activity, negative = cell killing",[1]; [6],-18.4%
same,"activity, negative = cell killing",[1]; [7],-17.8%
same,"activity, negative = cell killing",[1]; [9],-25.3%
same,"activity, negative = cell killing","[1]; at 99.2 µM (top of the series), tumour line C",6.81%
same,"activity, negative = cell killing",[1]; [10],-9.55%
same,"activity, negative = cell killing",[1]; [11],-1.54%
same,Potency,[2],inactive
CC(=O)O[C@H]1CC[C@@]2(C)C(=CC[C@@H]3[C@@H]2CC[C@]2(C)C(=O)CC[C@@H]32)C1,"activity, negative = cell killing",[1]; [3],-28.7%
same,"activity, negative = cell killing",[1]; [4],-3.53%
same,"activity, negative = cell killing",[1]; [5],-21.5%
same,Potency,[1]; tumour line A,7940 nM (active)
same,Potency,[2],inactive
